The source of these data is the supplement of paper PMC12669032.

In the experiment the test system is Collinsella aerofaciens. Kind of experiment: growth AUC relative to DMSO control (median of replicates) (fraction); higher = more growth (less inhibition), active = hit call of the paper. As to conditions: 20 µM; 24 h;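 active = AUC reduced over 20% with Padj below 0.05 in at least 2 of 3 replicates; inactive = otherwise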. The procedure, abridged:
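Hourly OD600 readings over 24 h tracked anaerobic gut bacterial monocultures grown at 37 °C in mGAM from OD600 0.05 with 20 µM compound (1% DMSO). After the minimum OD was set to 0, area under the growth curve was normalised to the plate median of solvent-only wells, or to row and column medians on the industrial chemical plate. Values are medians of three biological replicates grown on separate days.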
With `CCCSC(=O)N(CCC)CCC`, the “growth AUC” value was 0.967 (inactive). The value for `CCOP(=S)(OCC)SCCSCC` was 0.972 (inactive); that for `Nc1c(Cl)c(Cl)c(Cl)c(Cl)c1Cl` was 1 (inactive); that for `N#Cc1c(Cl)cccc1Cl` was 1.02 (inactive).

On to `CC(CCl)OP(=O)(OC(C)CCl)OC(C)CCl` (mixture of isomers), for which the “growth AUC” value is 0.951 (inactive). The same measure for `CNC(=O)/C(=N/OC)c1ccccc1Oc1ccccc1`: 0.998 (inactive); for `Clc1c(Cl)c(Cl)c(Cl)c(Cl)c1Cl`: 1.06 (inactive); for `C#CC(C)(C)NC(=O)c1cc(Cl)cc(Cl)c1`: 0.936 (inactive).

As for `CNC(=O)Oc1cc(C)c(SC)c(C)c1`, the “growth AUC” value is 0.934 (inactive). `C[N+](C)(C)CCCl.[Cl-]`: the “growth AUC” value was 1.02 (inactive). The value for `CC(C)(C)c1cc([N+](=O)[O-])cc([N+](=O)[O-])c1O` was 0.96 (inactive). Consider `CCOP(=S)(OCC)SCSc1ccc(Cl)cc1`, for which the “growth AUC” value is 0.963 (inactive). The same measure for `O=S(=O)(c1ccc(Cl)cc1)c1cc(Cl)c(Cl)cc1Cl`: 0.945 (inactive). The same measure for `CCOCCN(C(=O)CCl)C(=C(C)C)c1ccccc1`: 1.02 (inactive); for `CC(C)(O)C(Cl)(Cl)Cl.CC(C)(O)C(Cl)(Cl)Cl.O`: 0.999 (inactive). The value for `Nc1cnn(-c2ccccc2)c(=O)c1Cl` was 1 (inactive); that for `CC(C)=CC1C(C(=O)OCN2C(=O)C3=C(CCCC3)C2=O)C1(C)C` (centres undefined) was 0.955 (inactive); that for `O=P(OCCCl)(OCCCl)OCCCl` was 0.977 (inactive). On to `COCc1c(F)c(F)c(COC(=O)[C@@H]2[C@@H](C=C(Cl)Cl)C2(C)C)c(F)c1F`, for which the “growth AUC” value was 1 (inactive).
